Test results from PubChem BioAssay (NCI).
The panel holds about 83,000 compounds, 20% with a hit somewhere; the sample as a whole holds those more often.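 Step 1: grow cells in 96-well plates. Step 2: add test compound at a single concentration. Step 3: incubate 48 h. Step 4: record percent growth.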 A number with no mark means an inactive call. Activity calls are given as the source filed them. The calls were made as follows: active = growth percent below 10; inactive = the rest.

Columns and labels:
Assay in all cases: NCI-60 one-dose screen, 48 h (100 = growth as untreated, 0 = no growth, -100 = all killed)
NCI-H226 lung = conditions: 10 µM unless noted
NCI-H322M lung = conditions: 10 µM unless noted
HOP-62 NSCLC = conditions: 10 µM unless noted
NCI-H460 lung = conditions: 10 µM unless noted
HOP-92 NSCLC = conditions: 10 µM
A549/ATCC NSCLC = conditions: 10 µM unless noted
786-0 renal = conditions: 10 µM unless noted
COLO 205 colon = conditions: 10 µM unless noted
NCI-H23 lung = conditions: 10 µM unless noted
NCI-H522 lung = conditions: 10 µM unless noted

Structure (SMILES) | growth (NCI-H226 lung) | growth (NCI-H322M lung) | growth (HOP-62 NSCLC) | growth (NCI-H460 lung) | growth (HOP-92 NSCLC) | growth (A549/ATCC NSCLC) | growth (786-0 renal) | growth (COLO 205 colon) | growth (NCI-H23 lung) | growth (NCI-H522 lung)
COc1ccc(/C=N/NC2=NC3C(S2)N(C)C(=O)N3C)cc1 (stereo not given) | 57.9% | 47.5% | 29.1% | 9.74% (active) | 30.7% | 48.6% | 43.9% | 7.48% (active) | – | –
CC(C)(C)CC(C)(C)n1nnnc1C(Nc1nccs1)c1cc2cccc3ccc4cccc1c4c32 (stereo not given) | – | 93.9% | 89% | 103% | – | 107% | 102% | 114% | 102% | 96.8%
Cc1ccc(CSc2nc(-c3ccc(Cl)cc3)c(C#N)c(N3CCNCC3)n2)cc1 | 90.2% | 89% | 80.3% | 88.6% | 15.9% | 81.2% | 66.8% | 109% | – | 95%
COc1ccc2c(c1)c(-c1cc(N)n3nc(-c4cn(C)c5ccc(OC)cc45)cc3n1)cn2C | 126% | 101% | 103% | -64.3% (active) | 86.8% | 46.1% | 91.9% | 123% | – | 109%
O=c1[nH]c2ccccc2cc1CSc1ccccc1Nc1nccc(-c2ccc(Cl)cc2)n1 | 94.1% | 94.1% | 95.6% | 97.5% | 83.5% | 95.4% | 101% | 125% | – | 97.4%
CC(=O)c1ccc(Nc2nc(SCC(C)C)nc(-c3ccccc3)c2C#N)cc1 | 55.5% | 94.9% | 25.9% | 105% | 44.6% | 101% | 53.9% | 119% | – | –
O=c1[nH]c(Sc2sc3ccc(Cl)cc3c2CBr)nc(=S)[nH]1 | 55.1% | 39.7% | 28.2% | 21.5% | 1.66% (active) | 39.8% | 51% | 108% | – | 13%
CCCSc1nc(Nc2ccc(/C(C)=N\NC(N)=S)cc2)c(C#N)c(-c2ccccc2)n1 | 49.4% | 84.3% | 84.2% | 32.7% | -8.02% (active) | 43.7% | 60.3% | 79.9% | – | 85.2%
CC(C)(C)c1ccc(C(=O)Nc2sc3c(c2C(N)=O)CC/C(=N\O)C3)cc1 | – | 56.9% | 51.9% | 4.25% (active) | – | 24.1% | 27.5% | 4.38% (active) | 7.05% (active) | -2.43% (active)
CN1c2ccccc2Sc2cc(C=C(C#N)C#N)ccc21 | – | 97.3% | 90.4% | 97.9% | – | 98% | 105% | 108% | 89.3% | 91.8%
CS(=O)(=O)c1ccc(-n2cc(/C=N/O)c(-c3ccccc3)n2)cc1 | 77.1% | 81.7% | 89.5% | 93.9% | 87.9% | 77.2% | 79.1% | 101% | – | 70.3%
COc1ccc(-c2nn(-c3ccc(S(C)(=O)=O)cc3)cc2/C=N/O)cc1 | 94.7% | 108% | 109% | 102% | 98.8% | 105% | 105% | 119% | – | 100%
COc1ccc(-c2nc3ccc(-c4nnc(SCC(=O)Nc5ccc(C(=O)/C=C/c6ccc(Cl)cc6)cc5)o4)cc3[nH]2)cc1 | 94.1% | 100% | 99.5% | 104% | 95% | 105% | 99.1% | 117% | – | –
NS(=O)(=O)c1ccc(Nc2nc(SCc3ccccc3)nc3ccccc23)cc1 | 76.8% | 88.7% | 86.2% | 45.1% | 55.4% | 52.6% | 40.3% | 79.6% | – | 81.3%
CCOC(=O)c1c(N)c(C#N)cn1-c1cc(OC)c(OC)c(OC)c1 | 110% | 101% | 101% | 104% | 79.1% | 101% | 103% | 122% | – | 104%
C=CCOc1cccc(/C=C2\SC(=S)N(C3CC(=O)N(c4ccc(Br)cc4)C3=O)C2=O)c1 (stereo not given) | 101% | 102% | 100% | 104% | 107% | 105% | 104% | 126% | – | 101%
CCNC(=O)Oc1ccc(/C(=C(/C)c2ccccc2)c2ccc(OCCN3CCCCCC3)cc2)cc1 | 55% | 71.1% | 6.15% (active) | -67.3% (active) | -12.8% (active) | 36.1% | -91.7% (active) | -75.7% (active) | – | 63.8%
O=C(CSc1nc2ccccc2c(=O)n1-c1ccccc1)Nc1ccc(-c2nc3ccc([N+](=O)[O-])cc3[nH]2)cc1 | 82% | 97.8% | 99.1% | 63.5% | 99.1% | 93.4% | 95.2% | 110% | – | 75.2%
C=C(C=O)[C@@H]1CC[C@]2(CO)CC[C@]3(C)[C@H](CC[C@@H]4[C@@]5(C)CCCNC(C)(C)[C@@H]5CC[C@]43C)[C@@H]12 | – | 95.8% | 88.9% | 86% | – | 81.1% | 94.3% | 77.3% | 63.5% | –
COc1ccc(/C=C(\C#N)C(=O)N2c3ccccc3Sc3ccc(SC)cc32)cc1F | – | 90% | 97% | 94.4% | – | 85.7% | 84.4% | 111% | 91.4% | 84.5%
CCCCCCCn1cc2c(NCCc3ccccc3)ncnc2n1 | 103% | 102% | 94.1% | 100% | 94.2% | 98.2% | 99.5% | 129% | – | 95.3%
